In PubChem BioAssay (NCI) one finds growth data, which are given here for 32 compounds.

Several values for one entry are separate records, joined by “and”; a condition that tells them apart may be missing. Equal entries are not always repeated. About 83,000 compounds went through this panel and 20% of them were active in at least one assay; those are over-represented in the sample as a whole.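 Interpretation: 100, growth as untreated; towards 0, rising growth inhibition; 0, no net growth; 0 to -100, cell death. Compounds scoring below 10 were considered active.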 Activity calls are given as the source filed them.

One assay has as its system A549/ATCC NSCLC. Put plainly: NCI-60 one-dose screen, 48 h (100 = growth as untreated, 0 = no growth, -100 = all killed). To be noted: 10 µM unless noted.
For the compound `CCC(CCCN(CC)CCc1ccccc1)OC(=O)c1cc(OC)c(OC)c(OC)c1` (centres undefined), the growth was 75.1% (inactive).

Take `CCC(CC)COC(=O)c1ccc(O)c(O)c1`: the growth is 52% (inactive).

Take `COC(=O)Nc1nc2ccc(C(=O)c3ccccc3)cc2[nH]1`: the growth is 20.8% (inactive) and 22.2% (inactive) and 17.2% (inactive).

With `CC(=O)ON=C1C=CC(=C(C#N)c2ccccc2)C=C1`, the growth is 32.2% (inactive).

Take `NC(=O)/C=C/C(=O)c1c(Cl)cccc1Cl`: the growth was -43.1% (active).

For `CCCCCCCCCCCCCCCC[N+](C)(CCO)Cc1cnc[nH]1` (centres undefined), the growth is -36.1% (active).

`Oc1c(Br)cc(Cl)cc1C(c1cc(Cl)cc(Br)c1O)C(Cl)(Cl)Cl`: the growth is 14% (inactive).

With `CC1OC2CC(=O)OC2C2=C1C(=O)c1c(O)cccc1C2=O` (centres undefined), the growth is 2.68% (active).

With `CC(C)(C)c1ccc(O)c(C2CCCCC2)c1`, the growth is 95.9% (inactive).

`Oc1c(Cl)cc(Cl)c2cccnc12`: the growth is 30.6% (inactive).

For the compound `CCN(CC)CC(C)(C)C(=O)/C=C/c1ccc(Cl)c(Cl)c1`, the growth was 33.3% (inactive).

Regarding `CN(C)CCOc1ccc2c(c1)C(=O)/C(=C\c1ncc([N+](=O)[O-])n1C)C2`, the growth is -29.6% (active).

As for `C/C=C1\SC(=S)NC1=O`, the growth was 99.7% (inactive).

As for `CCOC(=O)/C(=C\c1ccc(-c2ccccc2)cc1)C(C)=O`, the growth was 111% (inactive).

Regarding `N#CSCc1ccc(CSC#N)c(Cl)c1`, the growth is 75.8% (inactive).

`CNC(=O)N/N=C/c1ccc([N+](=O)[O-])o1`: the growth is 82.3% (inactive).

Regarding `Cc1cc2nc(CS)[nH]c2cc1C`, the growth was 94.2% (inactive).

`N#CC1C(=O)SC2c3ccccc3C(=O)c3ccccc3C12` (centres undefined): the growth is 84.9% (inactive).

For `Nc1nc(N)c2c(ccc3c2ccn3Cc2cccc([N+](=O)[O-])c2)n1`, the growth was -83% (active).

In the case of `Cn1c2c(c3ccccc31)CCN1C[C@@H]3CCCC[C@H]3C[C@@H]21`, the growth was 23.1% (inactive).

Regarding `Oc1c(Br)c(Br)c(O)c(Br)c1Br`, the growth is 118% (inactive).

In the case of `O=C(Nc1ccccc1)Oc1c(Cl)c(Cl)c(Cl)c(Cl)c1Cl`, the growth is 106% (inactive) and 91.9% (inactive).

Consider `Nc1ncnc2c1ncn2C1OC(CO)C(O)C1O` (centres undefined), for which the growth is 106% (inactive) and 97.7% (inactive).

For the compound `Nc1nc(N)c2nc(CNc3ccc(C(=O)NC(CCC(=O)O)C(=O)O)cc3)cnc2n1` (centres undefined), the growth was 28.7% (inactive) and 36.9% (inactive).

With `O=C(CC1(O)C(=O)Nc2c(Cl)ccc(Cl)c21)c1ccc(Cl)cc1Cl` (centres undefined), the growth is 91.4% (inactive).

Take `O=C(/C=C\c1ccccc1)N1c2ccccc2CC1c1c[nH]c2ccccc12` (centres undefined): the growth is 64.5% (inactive).

As for `CC1=CC(O)C2CC1C2(C)C` (centres undefined), the growth was 91.9% (inactive) and 106% (inactive).

Consider `CCN1/C(=C\c2cc[n+](CC)c3ccccc23)C=Cc2ccccc21`, for which the growth is 18.9% (inactive).

With `CC(C)c1ccc2nc3ccc(C(=O)NCCN4CCN(c5ccccc5)CC4)cn3c(=O)c2c1`, the growth is 57.3% (inactive).

Turning to `O=C(O)C1C2CC3C(OC(=O)C31)C2Br` (centres undefined), the growth is 79.6% (inactive) and 101% (inactive).

As to `NC(=S)N/N=C/c1ccc(Cl)s1`, the growth is 106% (inactive).

With `CCN(CC)CCOc1ccc(-c2nc3cc(Cl)ccc3s2)cc1`, the growth is -1.04% (active).

A further assay deals with 786-0 renal. The assay is described as above. The conditions noted are these: 10 µM unless noted.
For `CCC(CCCN(CC)CCc1ccccc1)OC(=O)c1cc(OC)c(OC)c(OC)c1` (centres undefined), the growth is 89.9% (inactive).

With `CCC(CC)COC(=O)c1ccc(O)c(O)c1`, the growth was 78.5% (inactive).

Consider `COC(=O)Nc1nc2ccc(C(=O)c3ccccc3)cc2[nH]1`, for which the growth was 19.8% (inactive) and 23.6% (inactive) and 31.9% (inactive).

In the case of `CC(=O)ON=C1C=CC(=C(C#N)c2ccccc2)C=C1`, the growth is 15.4% (inactive).

With `NC(=O)/C=C/C(=O)c1c(Cl)cccc1Cl`, the growth was -98.8% (active).

Regarding `CCCCCCCCCCCCCCCC[N+](C)(CCO)Cc1cnc[nH]1` (centres undefined), the growth is -40.1% (active).

Take `Oc1c(Br)cc(Cl)cc1C(c1cc(Cl)cc(Br)c1O)C(Cl)(Cl)Cl`: the growth is 26.9% (inactive).

Regarding `CC1OC2CC(=O)OC2C2=C1C(=O)c1c(O)cccc1C2=O` (centres undefined), the growth is -87.9% (active).

For `CC(C)(C)c1ccc(O)c(C2CCCCC2)c1`, the growth was 99.8% (inactive).

As for `Oc1c(Cl)cc(Cl)c2cccnc12`, the growth is 69.1% (inactive) and 74% (inactive).

As to `CCN(CC)CC(C)(C)C(=O)/C=C/c1ccc(Cl)c(Cl)c1`, the growth is -60.2% (active).

Regarding `CN(C)CCOc1ccc2c(c1)C(=O)/C(=C\c1ncc([N+](=O)[O-])n1C)C2`, the growth is -26.4% (active).

Take `C/C=C1\SC(=S)NC1=O`: the growth is 97.8% (inactive).

Take `CCOC(=O)/C(=C\c1ccc(-c2ccccc2)cc1)C(C)=O`: the growth is 105% (inactive).

For the compound `N#CSCc1ccc(CSC#N)c(Cl)c1`, the growth was 73.2% (inactive).

As to `CNC(=O)N/N=C/c1ccc([N+](=O)[O-])o1`, the growth is 111% (inactive).

In the case of `Cc1cc2nc(CS)[nH]c2cc1C`, the growth was 81.6% (inactive).

Turning to `N#CC1C(=O)SC2c3ccccc3C(=O)c3ccccc3C12` (centres undefined), the growth is 96.8% (inactive).

In the case of `Nc1nc(N)c2c(ccc3c2ccn3Cc2cccc([N+](=O)[O-])c2)n1`, the growth is -89.6% (active).

`Cn1c2c(c3ccccc31)CCN1C[C@@H]3CCCC[C@H]3C[C@@H]21`: the growth is -12.7% (active).

Take `Oc1c(Br)c(Br)c(O)c(Br)c1Br`: the growth was 111% (inactive).

Regarding `O=C(Nc1ccccc1)Oc1c(Cl)c(Cl)c(Cl)c(Cl)c1Cl`, the growth is 105% (inactive) and 97.1% (inactive).

As to `Nc1ncnc2c1ncn2C1OC(CO)C(O)C1O` (centres undefined), the growth was 104% (inactive) and 73.7% (inactive) and 100% (inactive).

In the case of `Nc1nc(N)c2nc(CNc3ccc(C(=O)NC(CCC(=O)O)C(=O)O)cc3)cnc2n1` (centres undefined), the growth was 13.9% (inactive) and 8.47% (active).

In the case of `O=C(CC1(O)C(=O)Nc2c(Cl)ccc(Cl)c21)c1ccc(Cl)cc1Cl` (centres undefined), the growth was 102% (inactive).

For the compound `O=C(/C=C\c1ccccc1)N1c2ccccc2CC1c1c[nH]c2ccccc12` (centres undefined), the growth was 77.7% (inactive).

For the compound `CC1=CC(O)C2CC1C2(C)C` (centres undefined), the growth was 95.7% (inactive) and 110% (inactive).

Consider `CCN1/C(=C\c2cc[n+](CC)c3ccccc23)C=Cc2ccccc21`, for which the growth was 25% (inactive).

For the compound `CC(C)c1ccc2nc3ccc(C(=O)NCCN4CCN(c5ccccc5)CC4)cn3c(=O)c2c1`, the growth was 34.4% (inactive).

In the case of `O=C(O)C1C2CC3C(OC(=O)C31)C2Br` (centres undefined), the growth was 105% (inactive) and 99% (inactive).

As for `NC(=S)N/N=C/c1ccc(Cl)s1`, the growth is 105% (inactive).

For `CCN(CC)CCOc1ccc(-c2nc3cc(Cl)ccc3s2)cc1`, the growth is 29.5% (inactive).
